# Where “and” joins values, the source holds several entries; their conditions need not be identical. Equal values may be shown once. Compounds without any hit were thinned out: in the full panel of roughly 83,000, 20% have a hit.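 Note: values are percent growth. 100 is the growth of untreated cells, values between 100 and 0 indicate rising inhibition; between -100 and 0 indicates cell death.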 Calls of active or inactive are those of the source. Rule for the calls: active = growth percent below 10; inactive = the rest.
# Key:
# Assay in all cases: NCI-60 one-dose screen, 48 h (100 = growth as untreated, 0 = no growth, -100 = all killed)
# SR leukemia = details: 10 µM unless noted
# RPMI-8226 leukemia = tested on: RPMI-8226 leukemia
# OVCAR-8 ovarian = tested on: OVCAR-8 ovarian
# OVCAR-5 ovarian = tested on: OVCAR-5 ovarian
# OVCAR-4 ovarian = tested on: OVCAR-4 ovarian
# SK-OV-3 ovarian = tested on: SK-OV-3 ovarian
# IGROV1 ovarian = tested on: IGROV1 ovarian
# OVCAR-3 ovarian = tested on: OVCAR-3 ovarian
# HS 578T breast = tested on: HS 578T breast
# NCI/ADR-RES ovarian = tested on: NCI/ADR-RES ovarian
SMILES,growth (SR leukemia),growth (RPMI-8226 leukemia; 10 µM),growth (OVCAR-8 ovarian; 10 µM),growth (OVCAR-5 ovarian; 10 µM),growth (OVCAR-4 ovarian; 10 µM),growth (SK-OV-3 ovarian; 10 µM),growth (IGROV1 ovarian; 10 µM),growth (OVCAR-3 ovarian; 10 µM),growth (HS 578T breast; 10 µM),growth (NCI/ADR-RES ovarian; 10 µM),growth (RPMI-8226 leukemia; 100 µM),growth (OVCAR-8 ovarian; 100 µM),growth (OVCAR-5 ovarian; 100 µM),growth (OVCAR-4 ovarian; 100 µM),growth (SK-OV-3 ovarian; 100 µM),growth (IGROV1 ovarian; 100 µM),growth (OVCAR-3 ovarian; 100 µM),growth (HS 578T breast; 100 µM),growth (NCI/ADR-RES ovarian; 100 µM)
Nc1nc(=S)c2ncn(C3OC(CO)C(O)C3O)c2[nH]1 (centres undefined),119% (inactive),103% (inactive) and 0.898% (active),100% (inactive) and 13.1% (inactive),101% (inactive) and 45.2% (inactive),103% (inactive) and 29.3% (inactive),118% (inactive),108% (inactive),112% (inactive) and 8.33% (active),163% (inactive) and 50.6% (inactive),106% (inactive) and 29.9% (inactive),,,,,,,,,
CC[N+](CC)=c1ccc2nc3c(cc(N)c4ccccc43)oc-2c1,-47.2% (active),10.2% (inactive),-28.4% (active),-81.7% (active),-42.6% (active),-72.7% (active),-42.2% (active),-56.8% (active),-26.2% (active),-62.2% (active),,,,,,,,,
Cc1cc(NS(=O)(=O)c2ccc(N=Nc3cc(N=Nc4ccc(S(=O)(=O)Nc5cc(C)nc(C)n5)cc4)c4c(NC(=O)C(Cl)Cl)cccc4c3OC(=O)C(Cl)Cl)cc2)nc(C)n1 (tested in a mixture with another compound),103% (inactive) and 69% (inactive),114% (inactive) and 101% (inactive),94.8% (inactive) and 91.7% (inactive),122% (inactive),101% (inactive) and 94.3% (inactive),103% (inactive) and 105% (inactive),104% (inactive),114% (inactive) and 93.3% (inactive),111% (inactive) and 128% (inactive),107% (inactive) and 104% (inactive),,,,,,,,,
O=C(C(=Cc1ccccc1)C(=O)c1ccccc1)c1ccccc1,6.35% (active) and 108% (inactive),-2.63% (active) and 85.2% (inactive),47.8% (inactive) and 87% (inactive),91.7% (inactive) and 84.7% (inactive),73.6% (inactive) and 84.7% (inactive),99.5% (inactive) and 106% (inactive),75.1% (inactive) and 117% (inactive),66.3% (inactive) and 85.7% (inactive),65.2% (inactive) and 94.3% (inactive),54.3% (inactive) and 84.3% (inactive),,,,,,,,,
O=C(Nc1ccc(C(=O)O)c(O)c1)c1ccccc1,113% (inactive) and 122% (inactive),132% (inactive) and 105% (inactive),97.7% (inactive) and 99.8% (inactive),93.8% (inactive) and 100% (inactive),108% (inactive) and 112% (inactive),100% (inactive) and 108% (inactive),100% (inactive) and 103% (inactive),115% (inactive) and 125% (inactive),130% (inactive) and 119% (inactive),84.2% (inactive) and 100% (inactive),,,,,,,,,
NNc1ccc2ccccc2c1,82.3% (inactive) and 94.9% (inactive),92.8% (inactive) and 97.2% (inactive),97.8% (inactive) and 96.2% (inactive),92.3% (inactive) and 93% (inactive),89.9% (inactive) and 88.2% (inactive),76.3% (inactive) and 91.1% (inactive),83% (inactive) and 103% (inactive),92.1% (inactive) and 99.6% (inactive),96.1% (inactive) and 98.9% (inactive),97.1% (inactive) and 101% (inactive),,,,,,,,,
O=c1ccn(C2CC(O)C(COC(c3ccccc3)(c3ccccc3)c3ccccc3)O2)c(=O)[nH]1 (centres undefined),33.2% [100 µM] (inactive),95.8% (inactive),80.7% (inactive),101% (inactive),94.5% (inactive),99.8% (inactive),99.2% (inactive),102% (inactive),89.3% (inactive),85% (inactive),40.2% (inactive),44.9% (inactive),73.7% (inactive),38.5% (inactive),94.9% (inactive),58.1% (inactive),47.8% (inactive),55.7% (inactive),44.3% (inactive)
COC(=O)C1=COC(C)C2C[n+]3ccc4c([nH]c5ccccc54)c3CC12 (centres undefined),104% (inactive) and 99.4% (inactive),93.9% (inactive) and 95.8% (inactive),107% (inactive) and 89.8% (inactive),105% (inactive) and 94.7% (inactive),100% (inactive) and 108% (inactive),114% (inactive) and 83.8% (inactive),103% (inactive) and 82.5% (inactive),104% (inactive) and 97.4% (inactive),111% (inactive) and 79.6% (inactive),108% (inactive) and 102% (inactive),,,,,,,,,
Nc1c2ccccc2nc2ccccc12,0.28% (active) and 18.5% (inactive) and 24.2% (inactive),43.6% (inactive) and -28.8% (active) and 43.7% (inactive),-30.4% (active) and 38.1% (inactive) and 29.2% (inactive),78.4% (inactive) and 55.4% (inactive),4.83% (active) and 33.8% (inactive) and 56.2% (inactive),18.9% (inactive) and 40% (inactive) and 34.1% (inactive),13.6% (inactive) and -40.3% (active) and 32.2% (inactive),3.88% (active) and 52.9% (inactive),44.9% (inactive) and 27.5% (inactive) and 82.2% (inactive),7.27% (active) and 43.1% (inactive) and 37% (inactive),,,,,,,,,
Clc1ccc(/C=C/c2ccccn2)c(Cl)c1,80.8% (inactive),102% (inactive),101% (inactive),106% (inactive),71.2% (inactive),103% (inactive),69.6% (inactive),90.4% (inactive),86.3% (inactive),109% (inactive),,,,,,,,,
CC(=O)Nc1cc(C)ccc1C,98.8% (inactive),117% (inactive),104% (inactive),102% (inactive),104% (inactive),102% (inactive),108% (inactive),102% (inactive),90.4% (inactive),103% (inactive),,,,,,,,,
CCCCCCCCCCSC(=N)N,-25% (active),-11% (active),61.5% (inactive),77.4% (inactive),76.7% (inactive),77.5% (inactive),46.1% (inactive),67% (inactive),81.1% (inactive),69.3% (inactive),,,,,,,,,
O=C1NC(=O)c2cc([N+](=O)[O-])ccc21,95.3% (inactive),71.2% (inactive),94.4% (inactive),101% (inactive),117% (inactive),105% (inactive),103% (inactive),110% (inactive),127% (inactive),113% (inactive),,,,,,,,,
OC(CN1CCCC2CCCCC21)c1cc2ccccc2c2ccccc12 (centres undefined),-36.1% (active),15.8% (inactive),51.6% (inactive),34.2% (inactive),29.1% (inactive),37.7% (inactive),58.1% (inactive),30.6% (inactive),26.1% (inactive),17.4% (inactive),,,,,,,,,
Oc1ccc(N=Nc2ccccn2)c(O)c1,10.6% (inactive),21.2% (inactive),18.5% (inactive),53.8% (inactive),29.8% (inactive),25.5% (inactive),19.9% (inactive),32.7% (inactive),65.1% (inactive),14.7% (inactive),,,,,,,,,
NC1=C(Cl)C(=O)c2ccccc2C1=O,46.4% (inactive),55.7% (inactive),74.4% (inactive),111% (inactive),72.3% (inactive),108% (inactive),67.7% (inactive),12.3% (inactive),14.5% (inactive),80.4% (inactive),,,,,,,,,
CC(=O)OCC(OC(C)=O)C(OC(C)=O)C(OC(C)=O)C(OC(C)=O)C(/C=N/Nc1ccccc1)=N/Nc1ccccc1 (centres undefined),2.05% (active),60.6% (inactive),63.8% (inactive),96.4% (inactive),82.6% (inactive),85.5% (inactive),60.1% (inactive),71.8% (inactive),73% (inactive),72.4% (inactive),,,,,,,,,
OCC(O)C(O)C(O)C(/C=N/Nc1ccccc1)=N/Nc1ccccc1 (centres undefined),58.8% (inactive),92.2% (inactive),92.6% (inactive),82.3% (inactive),93.1% (inactive),99.5% (inactive),83.4% (inactive),90.4% (inactive),79.7% (inactive),79.8% (inactive),,,,,,,,,
CCO/C=C1\SC(=S)N(c2cccc(O)c2)C1=O,85% (inactive),94.6% (inactive),99.4% (inactive),97.8% (inactive),93.8% (inactive),91.9% (inactive),99.2% (inactive),102% (inactive),108% (inactive),107% (inactive),,,,,,,,,
CCCCCCCCCCCC[N+](C)(C)Cc1ccccc1,4.5% (active),-48.3% (active),11.9% (inactive),55.6% (inactive),3.85% (active),34.9% (inactive),-49.2% (active),-0.287% (active),43.2% (inactive),96.8% (inactive),,,,,,,,,
